Data as given in PubChem BioAssay AID492972 (The Scripps Research Institute Molecular Screening Center, 2010).
In all, about 340,000 compounds went through this assay and about 930 (0.27%) were called active. The sample as a whole holds a higher share of actives than the screen did. Unmarked numbers belong to inactive results.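 The calls were made as follows: active = inhibition above the screen-wide average of all tested compounds plus 3 SD (cut at about 25% in these data); inactive = the rest.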

The compounds below were run against Platelet-activating factor acetylhydrolase IB subunit alpha1 (Homo sapiens) (UniProt Q15102) (assay: PAFAH1B3 enzyme inhibitors, primary screen, biochemical, fluorescence polarization, human (AID 492972;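 also: 0% = enzyme with DMSO only and 100% = wells lacking PAFAH1B3 protein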)). Details: recombinant PAFAH1B3, FP-rhodamine probe, at 3.39 µM, hits give high values.
Platelet-activating factor acetylhydrolase IB subunit alpha1 (Homo sapiens), sequence (Q15102 whole entry, looked up): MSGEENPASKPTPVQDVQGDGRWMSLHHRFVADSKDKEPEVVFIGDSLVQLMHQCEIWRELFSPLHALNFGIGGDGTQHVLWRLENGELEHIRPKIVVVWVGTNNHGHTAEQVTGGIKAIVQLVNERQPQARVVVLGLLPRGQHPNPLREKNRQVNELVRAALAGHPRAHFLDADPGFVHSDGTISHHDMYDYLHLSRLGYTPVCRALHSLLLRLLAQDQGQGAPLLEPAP

**Q.** With CN(CC(=O)Nc1ccc(Cl)cc1)C(=O)CNC(=O)c1ccc2ccccc2c1 as the compound, how does the inhibition read?
**A.** 5.2%

**Q.** With COc1ccc([N+](=O)[O-])cc1NCC(=O)c1ccc(C)cc1 as the compound, how does the inhibition read?
**A.** 8.91%

**Q.** Cc1ccc(C)c(NC(=O)COC(=O)CSc2ccccc2)c1 was tested. Which inhibition did it give?
**A.** 1.73%

**Q.** For CCN(CC(=O)Nc1c(F)cccc1F)C(=O)c1cnc(C)cn1, which inhibition is on record?
**A.** -0.64%

**Q.** How did the inhibition turn out when CN(Cc1ccccc1)C(=O)C1CCCN(c2ncnc3c2nc2n3CCCCC2)C1 (stereo not given) was run?
**A.** 3.41%

**Q.** Which inhibition does the source give for CCN1C(=O)[C@H]2[C@@H](c3ccc(SC4CCCCC4)c(OC)c3)N[C@@](Cc3ccccc3)(C(=O)OC)[C@H]2C1=O here?
**A.** -5.41%

**Q.** Which inhibition does the source give for O=C(NCc1ccccc1)C(c1cccnc1)N(C(=O)c1csnn1)c1ccc(F)cc1 (stereo not given) here?
**A.** 4.83%

**Q.** With CCc1ccc(OCC(=O)NCC(c2ccc(Cl)cc2)N2CCCCC2)cc1 (stereo not given) as the compound, how does the inhibition read?
**A.** 1.46%

**Q.** O=C(N/N=C/c1sc(N2CCCCC2)nc1-c1cccs1)c1cccnc1 was tested. Which inhibition did it give?
**A.** 26.1% (active)

**Q.** With COc1cc(OC)cc(-c2c(C#Cc3ccsc3)c3cc(-c4ccc(SC)cc4)ccc3n2C)c1 as the compound, how does the inhibition read?
**A.** 11.8%

**Q.** How did the inhibition turn out when CC(Sc1nncs1)C(=O)NCc1ccc2c(c1)OCO2 (stereo not given) was run?
**A.** 4.2%

**Q.** For COc1ccc(C(=O)COC(=O)c2ccc([N+](=O)[O-])s2)cc1OC, which inhibition is on record?
**A.** 33.9% (active)

**Q.** With COC(=O)CCSc1cc([N+](=O)[O-])cc2c1c(C1OCCS1)nn2-c1ccccc1 (stereo not given) as the compound, how does the inhibition read?
**A.** -0.28%

**Q.** How did the inhibition turn out when CN(C1CCS(=O)(=O)C1)S(=O)(=O)c1ccc2ccccc2c1 (stereo not given) was run?
**A.** 3.01%

**Q.** For O=C1Nc2c(Br)cc(Br)cc2C1(O)N1CCOCC1 (stereo not given), which inhibition is on record?
**A.** 38% (active)

**Q.** How did the inhibition turn out when Oc1cccc(/C=N/Nc2ccc(Cl)nn2)c1O was run?
**A.** 55.2% (active)

**Q.** C/C=N/N(c1ccccc1)c1ccccc1 was tested. Which inhibition did it give?
**A.** 0.33%

**Q.** For Cc1ccc(NC(=O)COc2ccc(/C=N\NC(=O)c3cccnc3)cc2)cc1C, which inhibition is on record?
**A.** -9.46%

**Q.** Which inhibition does the source give for CC1CCCC(NC(=O)COC(=O)[C@@H]2CC(O)CN2S(=O)(=O)c2ccc3c(c2)OCCO3)C1C (stereo not given in full) here?
**A.** -2.21%

**Q.** With COC(=O)C1=C(C)NC(=O)/C1=C/c1ccc(CNS(=O)(=O)c2ccc(C)cc2)o1 as the compound, how does the inhibition read?
**A.** 10.7%

**Q.** For CC(=O)Nc1ccccc1OC(C)C(=O)N1CCC(C)CC1 (stereo not given), which inhibition is on record?
**A.** 1.25%

**Q.** How did the inhibition turn out when O=C(Nc1cccc2c1CCCC2)c1ccc(F)cc1 was run?
**A.** 7.49%

**Q.** Which inhibition does the source give for Cc1ccc(F)cc1NC(=O)Cc1nn(C)c(=O)c2ccccc12 here?
**A.** -8.34%

**Q.** For CCC(C(=O)Nc1ccc(C(C)C)cc1)c1ccccc1 (stereo not given), which inhibition is on record?
**A.** -2.07%

**Q.** With CCOCCCN(C)C1CCN(C(=O)c2oc3ccccc3c2NC(=O)COc2cccc(C)c2)CC1 as the compound, how does the inhibition read?
**A.** 7.03%
